Reference: PubChem BioAssay (NCI)
The panel holds about 83,000 compounds, 20% with a hit somewhere; the sample as a whole holds those more often.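 48-hour exposure, single concentration, 96-well plates; percent growth endpoint where 0 means no net growth. Active: below 10.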 Calls of active or inactive are those of the source.

Key:
Assay in all cases: NCI-60 one-dose screen, 48 h (100 = growth as untreated, 0 = no growth, -100 = all killed)
Conditions in all cases: 10 µM unless noted
DU-145 prostate = tested on: DU-145 prostate
K-562 leukemia = tested on: K-562 leukemia
MALME-3M melanoma = tested on: MALME-3M melanoma
MDA-MB-231 breast = tested on: MDA-MB-231 breast
RXF 393 renal = tested on: RXF 393 renal
SF-268 CNS = tested on: SF-268 CNS
SF-295 CNS = tested on: SF-295 CNS
SF-539 CNS = tested on: SF-539 CNS
UACC-257 melanoma = tested on: UACC-257 melanoma
M14 melanoma = tested on: M14 melanoma

Measured: growth

COc1ccc(Nc2ncc(I)c(NCCCNC(=O)C3CCC3)n2)cc1
inactive: DU-145 prostate 16.3% | K-562 leukemia 25.7% | MALME-3M melanoma 41% | SF-268 CNS 14.7% | SF-295 CNS 20.8% | UACC-257 melanoma 75.3% | M14 melanoma 43%
active: MDA-MB-231 breast -45.4% | RXF 393 renal -84.1% | SF-539 CNS -34.5%

O=C(Nc1ccc(Nc2ccncc2)cc1)c1ccc(Nc2ccnc3ccc([N+](=O)[O-])cc23)cc1
inactive: DU-145 prostate 103% | K-562 leukemia 80.5% | MALME-3M melanoma 114% | MDA-MB-231 breast 80.5% | RXF 393 renal 116% | SF-268 CNS 97.6% | SF-295 CNS 106% | SF-539 CNS 85.5% | UACC-257 melanoma 101% | M14 melanoma 108%

CN(C)c1ccc(C(=S)c2ccc(N(C)C)cc2)cc1
inactive: DU-145 prostate 98.9% | K-562 leukemia 28.4% | MALME-3M melanoma 50.3% | MDA-MB-231 breast 72.2% | RXF 393 renal 84.2% | SF-268 CNS 79.7% | SF-295 CNS 80% | SF-539 CNS 77.1% | UACC-257 melanoma 81% | M14 melanoma 51.1%

COc1ccc(C(=O)C/C(=C\c2ccc(O)c(OC)c2)C(=O)NN)cc1
inactive: DU-145 prostate 101% | K-562 leukemia 47.2% | MALME-3M melanoma 93.4% | MDA-MB-231 breast 65.4% | RXF 393 renal 107% | SF-268 CNS 92.4% | SF-295 CNS 102% | SF-539 CNS 80.8% | UACC-257 melanoma 81.5% | M14 melanoma 91.5%

CCN(CC)C(=O)CC1=C(C)/C(=C/c2[nH]c(-c3ccc[nH]3)cc2OC)N=C1C
inactive: DU-145 prostate 34.8% | RXF 393 renal 35.9% | SF-268 CNS 21.7% | SF-539 CNS 20.6%
active: K-562 leukemia 6.08% | MALME-3M melanoma 1.07% | MDA-MB-231 breast -0.929% | SF-295 CNS -51.6% | UACC-257 melanoma 5.68% | M14 melanoma -55.8%

Cc1ccc(O)c(NC(=O)c2cccc(Nc3ccnc(C(F)(F)F)c3)c2)c1
inactive: DU-145 prostate 80.9% | K-562 leukemia 40.9% | MALME-3M melanoma 70.1% | MDA-MB-231 breast 58.9% | RXF 393 renal 91.2% | SF-268 CNS 76.6% | SF-295 CNS 40.3% | SF-539 CNS 72.6% | UACC-257 melanoma 58.7% | M14 melanoma 68.4%

COc1ccc(-c2nc3c(c(-c4ccc(Cl)cc4)nn3-c3ccccc3)c(-c3ccccc3)c2C#N)cc1
inactive: DU-145 prostate 104% | K-562 leukemia 100% | MALME-3M melanoma 103% | MDA-MB-231 breast 111% | RXF 393 renal 134% | SF-268 CNS 106% | SF-295 CNS 102% | SF-539 CNS 103% | UACC-257 melanoma 95.9% | M14 melanoma 92.3%

CCN1C(=O)N(c2ccccc2)C2NC(=S)N(/N=C/C=C/c3ccccc3OC)C21 (stereo not given)
inactive: MALME-3M melanoma 40.9% | MDA-MB-231 breast 16.7% | RXF 393 renal 62.2% | SF-268 CNS 47.3% | SF-295 CNS 14.2% | UACC-257 melanoma 22% | M14 melanoma 11.2%
active: DU-145 prostate 5.45% | K-562 leukemia 9.41% | SF-539 CNS -13.3%

c1ccc(-c2ccc3c(c2)C2(CCNCC2)CN3)cc1
inactive: DU-145 prostate 99% | K-562 leukemia 90% | MALME-3M melanoma 94.1% | MDA-MB-231 breast 85.1% | RXF 393 renal 112% | SF-268 CNS 87.4% | SF-295 CNS 98.6% | SF-539 CNS 97.8% | UACC-257 melanoma 119% | M14 melanoma 92.3%

COc1ccc(C2C3=C(COC3=O)N(CCO)c3cc4c(cc32)OCO4)cc1OC (stereo not given)
inactive: DU-145 prostate 100% | K-562 leukemia 52% | MALME-3M melanoma 104% | MDA-MB-231 breast 101% | RXF 393 renal 81.4% | SF-268 CNS 91% | SF-295 CNS 62.6% | SF-539 CNS 91.9% | UACC-257 melanoma 90.6% | M14 melanoma 68.6%

COc1ccc(-c2nc3ccc(C)cc3c3c2c(=O)n(C)c(=O)n3C)cc1OC
inactive: DU-145 prostate 108% | K-562 leukemia 107% | MALME-3M melanoma 111% | MDA-MB-231 breast 102% | RXF 393 renal 99.2% | SF-268 CNS 100% | SF-295 CNS 91.3% | SF-539 CNS 108% | UACC-257 melanoma 114% | M14 melanoma 109%

O=c1cc(-c2ccccc2)nc(SCc2nc3cc(Cl)c(Cl)cc3[nH]2)[nH]1
inactive: DU-145 prostate 106% | K-562 leukemia 88.8% | MALME-3M melanoma 103% | MDA-MB-231 breast 102% | RXF 393 renal 107% | SF-268 CNS 101% | SF-295 CNS 102% | SF-539 CNS 94.3% | UACC-257 melanoma 103% | M14 melanoma 104%

O=C1CCCC1[n+]1ccccc1 (stereo not given)
inactive: DU-145 prostate 105% | K-562 leukemia 108% | MALME-3M melanoma 89.9% | MDA-MB-231 breast 105% | RXF 393 renal 121% | SF-268 CNS 95.2% | SF-295 CNS 95.1% | SF-539 CNS 82.6% | UACC-257 melanoma 79.2% | M14 melanoma 95%

CCOc1ccc(NC(=O)Nc2ccc(OCC)cc2)cc1
inactive: DU-145 prostate 106% | K-562 leukemia 97.6% | MALME-3M melanoma 100% | MDA-MB-231 breast 110% | RXF 393 renal 114% | SF-268 CNS 104% | SF-295 CNS 95.7% | SF-539 CNS 97.2% | UACC-257 melanoma 113% | M14 melanoma 109%

N[C@@H]1CCC[C@H]1NCCCCN1C(=O)c2cccc3cc([N+](=O)[O-])cc(c23)C1=O
inactive: DU-145 prostate 22.2% | K-562 leukemia 18.6% | MALME-3M melanoma 57.5% | MDA-MB-231 breast 45.1% | RXF 393 renal 32.3% | SF-268 CNS 34.3% | SF-295 CNS 55.5% | SF-539 CNS 32.7% | UACC-257 melanoma 61.2% | M14 melanoma 63.7%

CCOC(=O)NC(=S)n1oc(=O)c2ccccc21
inactive: DU-145 prostate 106% | K-562 leukemia 112% | MALME-3M melanoma 95.4% | MDA-MB-231 breast 96.8% | RXF 393 renal 111% | SF-268 CNS 96.1% | SF-295 CNS 103% | SF-539 CNS 95.6% | UACC-257 melanoma 105% | M14 melanoma 104%

CN(C)CCCNC(=O)c1cncnc1Nc1ccc2c(ccn2Cc2cccc(F)c2)c1
inactive: DU-145 prostate 97.8% | K-562 leukemia 37.5% | MALME-3M melanoma 81.9% | MDA-MB-231 breast 67.6% | RXF 393 renal 70.9% | SF-268 CNS 85.6% | SF-295 CNS 106% | SF-539 CNS 83.7% | UACC-257 melanoma 84.4% | M14 melanoma 107%

ClCCn1cnc2c(SCc3ccccc3)ncnc21
inactive: DU-145 prostate 63.3% | K-562 leukemia 40.8% | MALME-3M melanoma 57.6% | MDA-MB-231 breast 75.6% | RXF 393 renal 87.8% | SF-268 CNS 67.1% | SF-295 CNS 37.6% | SF-539 CNS 37.3% | UACC-257 melanoma 62.4% | M14 melanoma 71.7%

CCN1C2CCC1/C(=C\c1ccccc1)C(=O)/C2=C/c1ccccc1
active: DU-145 prostate 1.64%
inactive: K-562 leukemia 32.1% | MALME-3M melanoma 63.7% | MDA-MB-231 breast 79.2% | RXF 393 renal 48.9% | SF-268 CNS 42.8% | SF-295 CNS 48.4% | SF-539 CNS 45.4% | UACC-257 melanoma 52.2% | M14 melanoma 48.2%

CN1C(=O)N2CN3CCCN(C3)CN3C(=S)NC1C23 (stereo not given)
inactive: DU-145 prostate 103% | K-562 leukemia 97.1% | MALME-3M melanoma 112% | MDA-MB-231 breast 104% | RXF 393 renal 109% | SF-268 CNS 99.8% | SF-295 CNS 105% | SF-539 CNS 103% | UACC-257 melanoma 87.6% | M14 melanoma 107%

C#Cc1cccc(NC(=O)C2CCCCN2C(=O)CCl)c1 (stereo not given)
active: DU-145 prostate -33.8% [8.25 µM] | K-562 leukemia 2.41% [8.25 µM] | MALME-3M melanoma -86.7% [8.25 µM] | MDA-MB-231 breast -62% [8.25 µM] | RXF 393 renal -87.8% [8.25 µM] | SF-268 CNS -53.2% [8.25 µM] | SF-539 CNS -91.1% [8.25 µM] | UACC-257 melanoma -0.384% [8.25 µM] | M14 melanoma -41.9% [8.25 µM]
inactive: SF-295 CNS 52.4% [8.25 µM]

O=C(NCCN1CCOCC1)OCc1ccc2c(Cl)cc(Cl)c(O)c2n1
inactive: DU-145 prostate 57.7% | K-562 leukemia 31.7% | MALME-3M melanoma 73.4% | MDA-MB-231 breast 93.8% | RXF 393 renal 77.3% | SF-268 CNS 57.3% | SF-295 CNS 49.2% | SF-539 CNS 77.9% | UACC-257 melanoma 89.1% | M14 melanoma 54.6%

CC1=C2CC/C(C)=C/CC[C@]3(C)O[C@H]3CC/C(C)=C/[C@H]2OC1
inactive: DU-145 prostate 110% | K-562 leukemia 87.5% | MALME-3M melanoma 112% | MDA-MB-231 breast 96.5% | RXF 393 renal 126% | SF-268 CNS 105% | SF-295 CNS 91% | SF-539 CNS 95.1% | UACC-257 melanoma 98.3% | M14 melanoma 103%

CCOC(=O)c1c(C)nc2c(c1N)C(=O)C(=O)N2Cc1ccc(OC)cc1
inactive: DU-145 prostate 84.7% | K-562 leukemia 28.8% | MALME-3M melanoma 58.7% | MDA-MB-231 breast 79.7% | RXF 393 renal 87.9% | SF-268 CNS 64.7% | SF-295 CNS 74.3% | SF-539 CNS 45.5% | UACC-257 melanoma 76.2% | M14 melanoma 68.8%

Cc1nc2sc(C(=O)Nc3cccc4ccccc34)c(N)c2cc1C(=O)c1ccccc1
active: K-562 leukemia 9.45% | SF-539 CNS -12.1%
inactive: DU-145 prostate 18.3% | MALME-3M melanoma 58.5% | MDA-MB-231 breast 15.2% | RXF 393 renal 22.6% | SF-268 CNS 53.4% | SF-295 CNS 10.4% | UACC-257 melanoma 72.7% | M14 melanoma 12.4%
